# According to PubChem BioAssay (EPA / NIEHS):
# Activity calls are given as the source filed them. Rule for the calls: active = hit-call score of the fitted dose curve at least 0.9, where 1 is the maximum; inactive = score below 0.9.
# Experiment: APR_HepG2_MicrotubuleCSK_1hr: Apredica 1-hour HepG2 Assay for Microtubule CSK Stabilty (AID 2282669)
# Conditions: HepG2 microtubule cytoskeleton imaging, actives raise or lower the signal
# Procedure: APR_HepG2_1hr is a cell-based, multiplexed-readout assay that uses HepG2, a human liver cell line, with measurements taken at 1 hour after chemical dosing in a 384-well plate.APR_HepG2_MicrotubuleCSK_1hr is one of 10 assay component(s) measured or calculated from the APR_HepG2_1hr assay. It is designed to make measurements of protein conformation, a form of conformation reporter, as detected with fluorescence intensity signals by HCS Fluorescent Imaging technology.Data from the assay component APR_HepG2_MicrotubuleCSK_1hr was analyzed into 1 assay endpoint. This assay endpoint, APR_HepG2_MicrotubuleCSK_1hr, was analyzed with bidirectional fitting relative to DMSO as the negative control and baseline of activity. Using a type of conformation reporter, measures of protein for gain or loss-of-signal activity can be used to understand the signaling at the cellular-level. Furthermore, this assay endpoint can be referred to as a primary readout, because this assay has produced multiple assay endpoints where this one serves a signaling function. To generalize the intended target to other relatable targets, this assay endpoint is annotated to the cell morphology intended target family, where the subfamily is cell conformation.
# Cells were treated with dimethyl sulfoxide (DMSO) as a solvent control at a final concentration of 0.5% v/v or with compounds in DMSO with a resulting final DMSO concentration of 0.5% v/v. Compound treatment was done at concentrations of 0.39, 0.78, 1.56, 3.12, 6.24, 12.5, 25, 50, 100, and 200 uM in duplicate on each plate. Cells were treated with compounds for 1, 24, or 72 hr. Carbonyl […] m-chloro-phenylhydrazone (CCCP) and taxol were used as positive controls for mitochondrial function and cytoskeletal stability, respectively; DMSO served as the negative control for this experiment. Cells were fixed by the direct addition of 50 uL formaldehyde in Hank's Balanced Salt Solution (HBSS) to a final concentration of 3.7%. After incubation in the fixation medium for 30 min at room temperature (293-298 K), cells were rinsed twice with HBSS and treated with cell permeabilization buffer (16 uL of 0.5% Triton X-100) for 10 min at room temperature (293-298 K) before labeling. For mitochondrial membrane potential and mitochondrial measurements, pre-fixed cells were incubated with 50 uL of MitoTracker Red CMXRos (Invitrogen) at a concentration of 250 nM for 30 min before fixation. In the remaining cases, post-fixed cells were labeled by incubation with a multiplexed mixture of primary antibodies in HBSS for 60 min at room temperature (293-298 K) to detect immunoreactivity of c-Jun (1:500), phospho-histone H3 (1:100), phospho-histone H2A.x (1:200), p53 (1:400), alpha-tubulin (1:200) and Hoechst 33342 (2 ug/mL). Cells were labeled for multiplexed imaging on two separate plates: a) Hoechst 33342, MitoTracker Red, phospho-histone H3, and alpha-tubulin, and b) Hoechst 33342, phospho-histone H2A.x, and c-Jun. A final rinse with HBSS (50 uL) was performed before analysis. The primary and secondary antibodies for the proteins were phospho-histone H3 (rabbit anti-phospho-histone H3 and FITC-donkey anti-rabbit IgG), phospho-histone H2A.x (mouse anti-phospho-histone H2A.x and FITC-donkey anti-mouse IgG), c-Jun (rabbit anti-phospho-c-Jun and Cy3-donkey anti-rabbit IgG), p53 (sheep anti-p53 and Cy5-donkey anti-sheep IgG), alpha-tubulin (mouse anti-alpha-tubulin and Cy5-donkey anti-mouse IgG). These antibodies are available as the CellCiphr HepG2 assay kit (Millipore).Digital images of each well were captured using a Cellomics ArrayScan VTI (Thermo Scientific Cellomics) (0.8 NA objective, 0.63x optical coupler, and XF-93 filter set) at 20x magnification. The images were acquired using the autofocus feature of the ArrayScan instrument, which entails the following steps. First, the camera focuses on channel 1 (Hoechst 33342), where nuclei are identified. Second, a Z offset of 1 um is used for capturing mitochondria (MitoTracker Red). […]
row,Compound,outcome
1,CC(C)NC(=O)N1CC(=O)N(c2cc(Cl)cc(Cl)c2)C1=O,inactive
2,CCOc1nc(F)cc2nc(S(=O)(=O)Nc3c(Cl)cccc3Cl)nn12,inactive
3,N#CN=C1SCCN1Cc1ccc(Cl)nc1,inactive
4,CC(C)N1C(=O)c2ccccc2NS1(=O)=O,inactive
5,CCCCOCN(C(=O)CCl)c1c(CC)cccc1CC,inactive
6,C=C(C)CN(CC)c1c([N+](=O)[O-])cc(C(F)(F)F)cc1[N+](=O)[O-],inactive
7,O=C(Nc1ccccc1-c1ccc(Cl)cc1)c1cccnc1Cl,inactive
8,CCOP(=O)(OCC)Oc1nc(Cl)c(Cl)cc1Cl,inactive
9,Cc1cc(C)nc(Nc2ccccc2)n1,inactive
10,CC1(C)C(C(=O)OC(C#N)c2cccc(Oc3ccccc3)c2)C1(C)C (stereo not given),inactive
11,COc1cc(OC)nc(NC(=O)NS(=O)(=O)c2ncccc2OCC(F)(F)F)n1,inactive
12,CCN(CC)c1nc(C)cc(OP(=S)(OC)OC)n1,inactive
13,CCCC(=NOCC)C1=C(O)CC(CC(C)SCC)CC1=O (stereo not given),inactive
14,O=C(O)c1c(Cl)ccc2cc(Cl)cnc12,inactive
15,CCNC(=O)NC(=O)C(C#N)=NOC,inactive
16,CCOc1cc(C(C)(C)C)ccc1C1COC(c2c(F)cccc2F)=N1 (stereo not given),inactive
17,N#Cc1c[nH]cc1-c1cccc2c1OC(F)(F)O2,inactive
18,Nc1c(Cl)c(F)nc(OCC(=O)O)c1Cl,inactive
19,CCN(CC)C(=O)C(C)Oc1cccc2ccccc12 (stereo not given),inactive
20,COP(=S)(OC)Oc1ccc([N+](=O)[O-])c(C)c1,inactive

row,Compound,outcome
1,Clc1nc(Cl)nc(Nc2ccccc2Cl)n1,inactive
2,COC(=O)N(C(=O)N1CO[C@@]2(C(=O)OC)Cc3cc(Cl)ccc3C2=N1)c1ccc(OC(F)(F)F)cc1,inactive
3,CCOc1nc(C(Cl)(Cl)Cl)ns1,inactive
4,CNC(=O)N(C)c1nnc(C(C)(C)C)s1,inactive
5,Cc1ccc(N=CN(C)C=Nc2ccc(C)cc2C)c(C)c1,inactive
6,CN/C(=N\[N+](=O)[O-])NCc1cnc(Cl)s1,inactive
7,CCCN(CC)CC1COC2(CCC(C(C)(C)C)CC2)O1 (stereo not given),inactive
8,CCOP(=S)(OCC)Oc1nc(Cl)n(C(C)C)n1,inactive
9,Nc1c(Cl)c(Cl)nc(C(=O)O)c1Cl,inactive
10,CS(=O)(=O)c1cc(C(F)(F)F)ccc1C(=O)c1cnoc1C1CC1,inactive
11,CCC(C)n1c(=O)[nH]c(C)c(Br)c1=O (stereo not given),inactive
12,COCC(=O)N(c1c(C)cccc1C)C(C)C(=O)OC (stereo not given),inactive
13,COc1ccc(-c2ccccc2)cc1NNC(=O)OC(C)C,inactive
14,CO/N=C(/C1=NOCCO1)c1ccccc1Oc1ncnc(Oc2ccccc2Cl)c1F,inactive
15,Nc1cnn(-c2ccccc2)c(=O)c1Cl,inactive
16,COCC(C)N(C(=O)CCl)c1c(C)csc1C (stereo not given),inactive
17,CC(C)C1(C)N=C(c2ncccc2C(=O)O)NC1=O (stereo not given),inactive
18,N#Cc1c(Cl)cccc1Cl,inactive
19,CC1(C)CCC(=Cc2ccc(Cl)cc2)C1(O)Cn1cncn1 (stereo not given),inactive
20,C=CCOC(=O)C(C)(C)OC(=O)c1cc(-n2c(=O)cc(C(F)(F)F)n(C)c2=O)ccc1Cl,inactive
